Results from the supplement of paper PMC7411054.
Structures can show the parent of a compound that is named as a salt.

Experiments:
Conditions in all cases: treatment time: 24 h
A549-ACTB-RAB5A [1] = assay: lowest phenotypically active concentration; higher = less potent
Method in brief: (§1)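 After 24 h at 0.3, 1, 3 or 9 µM, with four wells per treatment, fifteen gene-edited A549, HepG2 and WPMY1 reporter lines carrying BFP, GFP and RFP/FusionRed were imaged live. Each well's live-cell features were expressed relative to solvent control wells. Deviation required ≥3 of 4 wells past the 95th percentile of control Euclidean distances, and reproducibility a median replicate Pearson correlation over the 95th percentile of non-replicates. Phenotypic activity rested on both.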

A549-ACTB-RAB5A [2] = assay: phenotypically active (imaging signature differs from DMSO and reproducible) at any of 0.3-9 uM (binary (1 = active, 0 = inactive)); higher = active
Method in brief: as §1

A549-CANX-COX4 = assay: as above
Method in brief: as §1

A549-GM130-SQSTM1 [3] = assay: as above
Method in brief: as §1

A549-TP53BP1-CLTA = assay: as above
Method in brief: as §1

A549-TUBA1B-RELA = assay: as above
Method in brief: as §1

HepG2-ACTB-RAB5A = assay: as above
Method in brief: as §1

HepG2-CANX-COX4 [4] = assay: as above
Method in brief: as §1

HepG2-GM130-SQSTM1 = assay: as above
Method in brief: as §1

HepG2-TP53BP1-CLTA = assay: as above
Method in brief: as §1

HepG2-TUBA1B-RELA = assay: as above
Method in brief: as §1

WPMY1-ACTB-RAB5A = assay: as above
Method in brief: as §1

WPMY1-CANX-COX4 [5] = assay: as above
Method in brief: as §1

WPMY1-GM130-SQSTM1 [6] = assay: as above
Method in brief: as §1

WPMY1-TP53BP1-CLTA = assay: as above
Method in brief: as §1

WPMY1-TUBA1B-RELA = assay: as above
Method in brief: as §1

WPMY1-CANX-COX4 [7] = assay: lowest phenotypically active concentration; higher = less potent
Method in brief: as §1

A549-GM130-SQSTM1 [8] = assay: as above
Method in brief: as §1

WPMY1-GM130-SQSTM1 [9] = assay: as above
Method in brief: as §1

HepG2-CANX-COX4 [10] = assay: as above
Method in brief: as §1

| Compound | lowest phenotypically active concentration (A549-ACTB-RAB5A [1]) | phenotypically active (A549-ACTB-RAB5A [2]) | phenotypically active (A549-CANX-COX4) | phenotypically active (A549-GM130-SQSTM1 [3]) | phenotypically active (A549-TP53BP1-CLTA) | phenotypically active (A549-TUBA1B-RELA) | phenotypically active (HepG2-ACTB-RAB5A) | phenotypically active (HepG2-CANX-COX4 [4]) | phenotypically active (HepG2-GM130-SQSTM1) | phenotypically active (HepG2-TP53BP1-CLTA) | phenotypically active (HepG2-TUBA1B-RELA) | phenotypically active (WPMY1-ACTB-RAB5A) | phenotypically active (WPMY1-CANX-COX4 [5]) | phenotypically active (WPMY1-GM130-SQSTM1 [6]) | phenotypically active (WPMY1-TP53BP1-CLTA) | phenotypically active (WPMY1-TUBA1B-RELA) | lowest phenotypically active concentration (WPMY1-CANX-COX4 [7]) | lowest phenotypically active concentration (A549-GM130-SQSTM1 [8]) | lowest phenotypically active concentration (WPMY1-GM130-SQSTM1 [9]) | lowest phenotypically active concentration (HepG2-CANX-COX4 [10]) |
| --- | --- | --- | --- | --- | --- | --- | --- | --- | --- | --- | --- | --- | --- | --- | --- | --- | --- | --- | --- | --- |
| Cc1cccc(CN2CCN(C(c3ccccc3)c3ccc(Cl)cc3)CC2)c1 (centres undefined) [Meclizine dihydrochloride] | 9 µM | 1 (active) | 0 (inactive) | 0 (inactive) | 0 (inactive) | 0 (inactive) | 0 (inactive) | 0 (inactive) | 0 (inactive) | 0 (inactive) | 1 (active) | 0 (inactive) | 0 (inactive) | 0 (inactive) | 0 (inactive) | 0 (inactive) |  |  |  |  |
| Nc1ncnc2c1nc(Br)n2[C@@H]1O[C@@H]2COP(=O)(O)O[C@H]2[C@H]1O [8-Bromo-cAMP, sodium salt] | 9 µM | 1 (active) | 0 (inactive) | 0 (inactive) | 0 (inactive) | 0 (inactive) | 0 (inactive) | 0 (inactive) | 0 (inactive) | 0 (inactive) | 0 (inactive) | 0 (inactive) | 1 (active) | 0 (inactive) | 0 (inactive) | 0 (inactive) | 9 µM |  |  |  |
| Cc1cc2sc(NC(=O)Cc3ccccc3)nc2cc1Cl |  | 0 (inactive) | 0 (inactive) | 1 (active) | 0 (inactive) | 1 (active) | 0 (inactive) | 0 (inactive) | 0 (inactive) | 0 (inactive) | 0 (inactive) | 0 (inactive) | 0 (inactive) | 0 (inactive) | 0 (inactive) | 0 (inactive) |  | 3 µM |  |  |
| O=S(=O)(c1ccccc1)N(CC(F)(F)F)c1ccc(C(O)(C(F)(F)F)C(F)(F)F)cc1 |  | 0 (inactive) | 0 (inactive) | 1 (active) | 0 (inactive) | 0 (inactive) | 0 (inactive) | 0 (inactive) | 0 (inactive) | 0 (inactive) | 0 (inactive) | 0 (inactive) | 0 (inactive) | 0 (inactive) | 0 (inactive) | 0 (inactive) |  | 9 µM |  |  |
| CC(C)c1ccc(-c2cc(=O)c3ccccc3o2)cc1 | 9 µM | 1 (active) | 0 (inactive) | 0 (inactive) | 0 (inactive) | 0 (inactive) | 0 (inactive) | 0 (inactive) | 0 (inactive) | 0 (inactive) | 0 (inactive) | 0 (inactive) | 0 (inactive) | 1 (active) | 0 (inactive) | 0 (inactive) |  |  | 3 µM |  |
| COc1cc(C)c(/C=C/C(C)=C/C=C/C(C)=C/C(=O)O)c(C)c1C [acitretin] | 9 µM | 1 (active) | 0 (inactive) | 0 (inactive) | 0 (inactive) | 0 (inactive) | 0 (inactive) | 0 (inactive) | 0 (inactive) | 0 (inactive) | 0 (inactive) | 0 (inactive) | 1 (active) | 1 (active) | 0 (inactive) | 0 (inactive) | 9 µM |  | 9 µM |  |
| CC(=O)C1=C(O)[C@]2(C)C(=CC1=O)Oc1c(C(C)=O)c(O)c(C)c(O)c12 [(+)-Usnic acid] |  | 0 (inactive) | 0 (inactive) | 1 (active) | 0 (inactive) | 0 (inactive) | 0 (inactive) | 0 (inactive) | 0 (inactive) | 0 (inactive) | 0 (inactive) | 0 (inactive) | 0 (inactive) | 0 (inactive) | 0 (inactive) | 0 (inactive) |  | 9 µM |  |  |
| CCc1ccc(/C=C/C(=O)Nc2ccc(C(C)=O)cc2)o1 [Heclin] |  | 0 (inactive) | 0 (inactive) | 1 (active) | 0 (inactive) | 1 (active) | 0 (inactive) | 0 (inactive) | 0 (inactive) | 0 (inactive) | 0 (inactive) | 0 (inactive) | 0 (inactive) | 0 (inactive) | 0 (inactive) | 0 (inactive) |  | 9 µM |  |  |
| Cn1c(=O)c2nc[nH]c2n(C)c1=O [theophylline] |  | 0 (inactive) | 0 (inactive) | 1 (active) | 0 (inactive) | 0 (inactive) | 0 (inactive) | 0 (inactive) | 0 (inactive) | 0 (inactive) | 0 (inactive) | 0 (inactive) | 0 (inactive) | 0 (inactive) | 0 (inactive) | 0 (inactive) |  | 9 µM |  |  |
| CC(=O)N1CCN(c2ccc(OC[C@H]3CO[C@](Cn4ccnc4)(c4ccc(Cl)cc4Cl)O3)cc2)CC1 [Ketoconazole] | 9 µM | 1 (active) | 0 (inactive) | 0 (inactive) | 0 (inactive) | 0 (inactive) | 0 (inactive) | 0 (inactive) | 0 (inactive) | 0 (inactive) | 0 (inactive) | 0 (inactive) | 0 (inactive) | 1 (active) | 0 (inactive) | 0 (inactive) |  |  | 9 µM |  |
| CC[C@H](Nc1ncnc2[nH]cnc12)c1nc2cccc(F)c2c(=O)n1-c1ccccc1 [idelalisib] | 9 µM | 1 (active) | 0 (inactive) | 0 (inactive) | 0 (inactive) | 0 (inactive) | 0 (inactive) | 0 (inactive) | 0 (inactive) | 0 (inactive) | 0 (inactive) | 1 (active) | 0 (inactive) | 0 (inactive) | 0 (inactive) | 0 (inactive) |  |  |  |  |
| CC(C)(C)c1ccc(S(=O)(=O)/C=C/C#N)cc1 | 9 µM | 1 (active) | 0 (inactive) | 0 (inactive) | 0 (inactive) | 0 (inactive) | 0 (inactive) | 0 (inactive) | 1 (active) | 0 (inactive) | 1 (active) | 0 (inactive) | 1 (active) | 1 (active) | 1 (active) | 0 (inactive) | 9 µM |  | 9 µM |  |
| Cc1cccc(-c2nn(C(=S)Nc3ccccc3)cc2-c2ccnc3ccccc23)n1 |  | 0 (inactive) | 1 (active) | 1 (active) | 0 (inactive) | 1 (active) | 1 (active) | 1 (active) | 1 (active) | 1 (active) | 1 (active) | 1 (active) | 1 (active) | 1 (active) | 1 (active) | 1 (active) | 9 µM | 9 µM | 9 µM | 3 µM |
| CC(C)(C)c1cc(/C=C(\C#N)C(N)=S)cc(C(C)(C)C)c1O |  | 0 (inactive) | 1 (active) | 1 (active) | 1 (active) | 0 (inactive) | 1 (active) | 1 (active) | 1 (active) | 1 (active) | 1 (active) | 0 (inactive) | 0 (inactive) | 1 (active) | 1 (active) | 0 (inactive) |  | 3 µM | 9 µM | 9 µM |
| CC(C)(C(=O)c1cccnc1)c1cccnc1 [metyrapone] |  | 0 (inactive) | 0 (inactive) | 1 (active) | 0 (inactive) | 0 (inactive) | 0 (inactive) | 0 (inactive) | 0 (inactive) | 0 (inactive) | 0 (inactive) | 0 (inactive) | 0 (inactive) | 0 (inactive) | 0 (inactive) | 0 (inactive) |  | 9 µM |  |  |
| CC(C)NC[C@H](O)COc1cccc2ccccc12 [(S)-(-)-Propranolol hydrochloride] |  | 0 (inactive) | 0 (inactive) | 1 (active) | 0 (inactive) | 0 (inactive) | 0 (inactive) | 0 (inactive) | 0 (inactive) | 0 (inactive) | 0 (inactive) | 0 (inactive) | 0 (inactive) | 0 (inactive) | 0 (inactive) | 0 (inactive) |  | 9 µM |  |  |
| Nc1ncnc2c1ncn2[C@@H]1O[C@H](CO)[C@@H](O)[C@H]1O [Adenosine] |  | 0 (inactive) | 0 (inactive) | 0 (inactive) | 0 (inactive) | 0 (inactive) | 1 (active) | 0 (inactive) | 0 (inactive) | 0 (inactive) | 0 (inactive) | 0 (inactive) | 0 (inactive) | 0 (inactive) | 0 (inactive) | 0 (inactive) |  |  |  |  |
| S=c1[nH]cnc2nc[nH]c12 [mercaptopurine] |  | 0 (inactive) | 0 (inactive) | 0 (inactive) | 0 (inactive) | 0 (inactive) | 1 (active) | 1 (active) | 0 (inactive) | 0 (inactive) | 1 (active) | 0 (inactive) | 1 (active) | 1 (active) | 0 (inactive) | 1 (active) | 9 µM |  | 9 µM | 9 µM |
| Cc1cc(C(=O)Nc2cccc(C(=O)Nc3cccc(C(F)(F)F)c3)c2)on1 |  | 0 (inactive) | 0 (inactive) | 0 (inactive) | 0 (inactive) | 0 (inactive) | 0 (inactive) | 1 (active) | 0 (inactive) | 0 (inactive) | 0 (inactive) | 0 (inactive) | 0 (inactive) | 0 (inactive) | 0 (inactive) | 0 (inactive) |  |  |  | 1 µM |
| Cc1c(C)c2c(c(C)c1O)CC[C@@](C)(CCC[C@H](C)CCC[C@H](C)CCCC(C)C)O2 [Tocopherol (R,S)] |  | 0 (inactive) | 0 (inactive) | 0 (inactive) | 0 (inactive) | 0 (inactive) | 0 (inactive) | 1 (active) | 0 (inactive) | 0 (inactive) | 0 (inactive) | 0 (inactive) | 0 (inactive) | 0 (inactive) | 0 (inactive) | 0 (inactive) |  |  |  | 3 µM |
| CCCc1cc2c(N3CCN(C4=NCC(C)(C)S4)CC3)ncnc2s1 [MI 2 dihydrochloride] |  | 0 (inactive) | 0 (inactive) | 1 (active) | 0 (inactive) | 0 (inactive) | 1 (active) | 1 (active) | 1 (active) | 1 (active) | 0 (inactive) | 1 (active) | 0 (inactive) | 1 (active) | 0 (inactive) | 0 (inactive) |  | 9 µM | 9 µM | 9 µM |
| C[C@@H]1CN(Cc2ccc(F)cc2)[C@@H](C)CN1C(=O)c1cc2c(C(=O)C(=O)N(C)C)cn(C)c2cc1Cl [SCIO 469 hydrochloride] |  | 0 (inactive) | 0 (inactive) | 0 (inactive) | 0 (inactive) | 0 (inactive) | 1 (active) | 1 (active) | 0 (inactive) | 1 (active) | 1 (active) | 1 (active) | 1 (active) | 0 (inactive) | 0 (inactive) | 0 (inactive) | 3 µM |  |  | 1 µM |
| CC1(C)CCC(C)(C)c2cc(C(O)C(=O)Nc3ccc(C(=O)O)cc3F)ccc21 (centres undefined) |  | 0 (inactive) | 0 (inactive) | 0 (inactive) | 0 (inactive) | 0 (inactive) | 0 (inactive) | 1 (active) | 0 (inactive) | 0 (inactive) | 0 (inactive) | 0 (inactive) | 0 (inactive) | 0 (inactive) | 0 (inactive) | 0 (inactive) |  |  |  | 9 µM |
